{"source": "the supplement of paper PMC8728848", "assay_in_all_cases": "glycan array binding signal (z-score within array); higher = stronger binding", "details_in_all_cases": "glycan notation: IUPAC condensed, linker removed", "key": {"Fuc(a1-2)Gal(b1-4)GlcNAc": {"molecular_target": "Fuc(a1-2)Gal(b1-4)GlcNAc", "summary_of_the_method": "(§1)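 Glycan array data were curated from 3228 arrays in the Consortium for Functional Glycomics database and kept only where the protein sequence was available. Glycan names were converted to IUPAC-condensed notation, and columns mapping to the same glycan were averaged. The binding signal is a within-array Z-score, averaged across arrays of the same protein sequence at different concentrations or buffers and across linkers. Negative Z-scores can be read as non-binding.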"}, "Fuc(a1-2)[Gal(a1-3)]Gal": {"molecular_target": "Fuc(a1-2)[Gal(a1-3)]Gal", "summary_of_the_method": "as §1"}, "Fuc(b1-3)GlcNAc": {"molecular_target": "Fuc(b1-3)GlcNAc", "summary_of_the_method": "as §1"}, "[1]": {"molecular_target": "Gal(a1-3)[Gal(a1-4)]Gal(b1-4)GlcNAc", "summary_of_the_method": "as §1"}, "[2]": {"molecular_target": "Gal(b1-3)[Neu5Ac(a2-6)]GalNAc", "summary_of_the_method": "as §1"}, "[3]": {"molecular_target": "Gal(b1-4)GlcNAc(b1-3)Gal(b1-4)GlcNAc", "summary_of_the_method": "as §1"}, "GlcNAc(b1-3)Gal": {"molecular_target": "GlcNAc(b1-3)Gal", "summary_of_the_method": "as §1"}, "GlcNAc(b1-3)Gal(b1-4)Glc": {"molecular_target": "GlcNAc(b1-3)Gal(b1-4)Glc", "summary_of_the_method": "as §1"}, "[4]": {"molecular_target": "GlcNAc(b1-3)[GlcNAc(b1-6)]Gal(b1-4)GlcNAc", "summary_of_the_method": "as §1"}, "[5]": {"molecular_target": "GlcNAc(b1-3)[GlcNAc(b1-6)]GalNAc", "summary_of_the_method": "as §1"}, "[6]": {"molecular_target": "GlcNAc(b1-4)[GlcNAc(b1-6)]GalNAc", "summary_of_the_method": "as §1"}, "[7]": {"molecular_target": "Neu5Ac(a2-3)Gal(b1-3)GalNAc(b1-3)Gal(a1-4)Gal(b1-4)Glc", "summary_of_the_method": "as §1"}, "[8]": {"molecular_target": "Neu5Ac(a2-3)Gal(b1-3)GalNAc(b1-3)Gal(b1-4)GlcNAc", "summary_of_the_method": "as §1"}, "[9]": {"molecular_target": "Neu5Ac(a2-3)Gal(b1-4)GlcNAc", "summary_of_the_method": "as §1"}, "Neu5Ac(a2-3)GalNAc": {"molecular_target": "Neu5Ac(a2-3)GalNAc", "summary_of_the_method": "as §1"}}, "note": "Only a selection was taken, and the strongest signals are over-represented in it overall."}
{"binder": "F17dG (Escherichia coli), Q47199 (protein) MTNFYKVFLAVFILVCCNISQAAVSFIGSTENDVGPSPGSYSRTHAMDNLPFVYNTGNNIGYQNANVWRISKGFCVGLDGKVDLPVVGSLDGQSIYGLTEEVGLLIWMGDTNYSRGTAMSGNSWENVFSGWCVGANTASTQGLSVRVTPVILKRNSSARYSVQKTSIGSIRMRPYNGSSAGSVQTTVNFSLNPFTLNDTVTSCRLLTPSAVNVSLAAISAGQLPSSGDEVVAGTTSLKLQCDAGVTVWATLTDATTPSNRSDILTLTGASTATGVGLRIYKNTDSTPLKFGPDSPVKGNENQWQLSTGTETSPSVRLYVKYVNTGEGINPGTVNGISTFTFSYQ", "values": [{"measurement": "glycan array binding signal (z-score)", "setting": "Fuc(a1-2)Gal(b1-4)GlcNAc", "value": -0.185}, {"measurement": "glycan array binding signal (z-score)", "setting": "Fuc(a1-2)[Gal(a1-3)]Gal", "value": -0.276}, {"measurement": "glycan array binding signal (z-score)", "setting": "Fuc(b1-3)GlcNAc", "value": -0.225}, {"measurement": "glycan array binding signal (z-score)", "setting": "[1]", "value": -0.399}, {"measurement": "glycan array binding signal (z-score)", "setting": "[2]", "value": -0.194}, {"measurement": "glycan array binding signal (z-score)", "setting": "[3]", "value": -0.287}, {"measurement": "glycan array binding signal (z-score)", "setting": "GlcNAc(b1-3)Gal", "value": 4.56}, {"measurement": "glycan array binding signal (z-score)", "setting": "GlcNAc(b1-3)Gal(b1-4)Glc", "value": 5.88}, {"measurement": "glycan array binding signal (z-score)", "setting": "[4]", "value": 5.46}, {"measurement": "glycan array binding signal (z-score)", "setting": "[5]", "value": 6.17}, {"measurement": "glycan array binding signal (z-score)", "setting": "[6]", "value": -0.009}, {"measurement": "glycan array binding signal (z-score)", "setting": "[7]", "value": -0.399}, {"measurement": "glycan array binding signal (z-score)", "setting": "[8]", "value": -0.204}, {"measurement": "glycan array binding signal (z-score)", "setting": "[9]", "value": -0.354}, {"measurement": "glycan array binding signal (z-score)", "setting": "Neu5Ac(a2-3)GalNAc", "value": -0.327}]}
